Measurements from the supplement of paper PMC9262897, “Low-cost anti-mycobacterial drug discovery using engineered E. coli” (Nature Communications, 2022).
Counter-ions that a name gives are not always drawn. ± gives the standard deviation of the averaged measurements.

system: E. coli TESEC Mtb Alr; assay: growth (OD600 after 10 h); higher = more growth (less inhibition); settings: arabinose 1000 nM; compound 0.1 mM; raw OD600 reference: median of DMSO wells 0.294, cell-free background 0.041
Protocol: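 TESEC Mtb Alr E. coli, or the Alr+ wild-type control, in 384-well plates with Prestwick library compounds at 0.1 mM and 1% DMSO, across arabinose induction levels of 1E3 to 1E7 nM. Growth is read as OD600 after 10 h at 37 °C in triplicate biological replicates.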

Compound	growth
CCCCN(CCCC)CCC(O)c1cc2c(Cl)cc(Cl)cc2c2cc(C(F)(F)F)ccc12 (centres undefined) [Halofantrine hydrochloride]	0.313 ± 0.006
CO[C@@H]1[C@@H](O[C@@H]2O[C@H](C)[C@@H](O[C@H]3C[C@@](C)(O)[C@@H](OC(=O)CC(C)C)[C@H](C)O3)[C@H](N(C)C)[C@H]2O)[C@@H](CC=O)C[C@@H](C)[C@@H](O)/C=C/C=C/C[C@@H](C)OC(=O)C[C@H]1OC(C)=O [Josamycin]	0.04093 ± 5.8e-05
Cc1ccccc1C(OCCN(C)C)c1ccccc1 (centres undefined) [Orphenadrine hydrochloride]	0.26 ± 0.024
O=C(NCC1CCCCN1)c1cc(OCC(F)(F)F)ccc1OCC(F)(F)F (centres undefined) [Flecainide acetate]	0.2999 ± 0.00055
C[C@]12CC[C@@H]3c4ccc(O)cc4C[C@@H](CCCCCCCCC[S+]([O-])CCCC(F)(F)C(F)(F)F)[C@H]3[C@@H]1CC[C@@H]2O (some centres undefined) [Fulvestrant]	0.296 ± 0.016
CN1CCN(CC(=O)N2c3ccccc3C(=O)Nc3cccnc32)CC1 [Pirenzepine dihydrochloride]	0.269 ± 0.049
CCCCC(=O)N(Cc1ccc(-c2ccccc2-c2nnn[nH]2)cc1)[C@H](C(=O)O)C(C)C [Valsartan]	0.307 ± 0.0036
CCOc1ccccc1OCC1CNCCO1 (centres undefined) [Viloxazine hydrochloride]	0.294 ± 0.023
Cc1nc2n(c(=O)c1CCN1CCC(c3noc4cc(F)ccc34)CC1)CCCC2 [Risperidone]	0.305 ± 0.007
C=C1C(=O)O[C@H]2[C@H]1CC/C(C)=C/CC[C@@]1(C)O[C@@H]21 [Parthenolide]	0.303 ± 0.0032
CC(C(O)c1ccc(O)cc1)N1CCC(Cc2ccccc2)CC1 (centres undefined) [Ifenprodil tartrate]	0.251 ± 0.019
O=C(c1ccc(F)cc1)C1CCN(CCn2c(=O)[nH]c3ccccc3c2=O)CC1 [Ketanserin tartrate hydrate]	0.251 ± 0.0083
COc1cc2nc(N(C)CCCNC(=O)C3CCCO3)nc(N)c2cc1OC (centres undefined) [Alfuzosin hydrochloride]	0.286 ± 0.005
CN(C)C(=O)C(CCN1CCC(O)(c2ccc(Cl)cc2)CC1)(c1ccccc1)c1ccccc1 [Loperamide hydrochloride]	0.0401 ± 0.00042
CNCCC=C1c2ccccc2C=Cc2ccccc21 [Norcyclobenzaprine]	0.194 ± 0.022
O=S(=O)(O)c1cc(O)ccc1O [Ethamsylate]	0.311 ± 0.0039
N[C@@H]1CONC1=O [D-cycloserine]	0.0374 ± 0.00045
Clc1ccc(CO/N=C(\Cn2ccnc2)c2ccc(Cl)cc2Cl)c(Cl)c1 [Oxiconazole Nitrate]	0.0489 ± 0.0051
COc1cc(NS(=O)(=O)c2ccc(N)cc2)ncn1 [Sulfamonomethoxine]	0.259 ± 0.022
C[C@@H]1NC(=O)NC1=O [Methylhydantoin-5-(L)]	0.292 ± 0.012

Compound	growth
Cn1c(=O)c2c(ncn2CC(=O)O)n(C)c1=O [Acefylline]	0.307 ± 0.01
CCC(=O)O[C@]1(C(=O)SCF)[C@H](C)C[C@H]2[C@@H]3C[C@H](F)C4=CC(=O)C=C[C@]4(C)[C@@]3(F)[C@@H](O)C[C@@]21C [Fluticasone propionate]	0.29 ± 0.013
Cn1c(=O)c2c(ncn2CCO)n(C)c1=O [Etofylline]	0.283 ± 0.0029
CCOC(=O)[C@H](CCc1ccccc1)N[C@@H](C)C(=O)N1CCC[C@H]1C(=O)O [Enalapril maleate]	0.296 ± 0.017
CCC[C@@H]1C[C@@H](C(=O)N[C@@H]([C@H]2O[C@H](SC)[C@H](O)[C@@H](O)[C@H]2O)[C@@H](C)O)N(C)C1 [Lincomycin hydrochloride]	0.122 ± 0.011
CC(C)(C)NC[C@H](O)COc1nsnc1N1CCOCC1 [Timolol maleate salt]	0.306 ± 0.0088
CC(C)NCC(O)COc1ccc(COCCOC(C)C)cc1 (centres undefined) [Bisoprolol fumarate]	0.302 ± 0.01
c1ccc2c(CC3=NCCN3)cccc2c1 [Naphazoline hydrochloride]	0.26 ± 0.032
CC(=O)OCC(=O)[C@@]1(O)CC[C@H]2[C@@H]3CCC4=CC(=O)CC[C@]4(C)[C@@]3(F)[C@@H](O)C[C@@]21C [Fludrocortisone acetate]	0.235 ± 0.021
O=P(O)(O)C(O)(Cn1ccnc1)P(=O)(O)O [Zoledronic acid hydrate]	0.279 ± 0.0055
Cc1c(N(C)C)c(=O)n(-c2ccccc2)n1C [Amidopyrine]	0.28 ± 0.016
C=C1/C(=C\C=C2/CCC[C@]3(C)[C@@H]([C@H](C)/C=C/[C@@H](O)C4CC4)CC[C@@H]23)C[C@@H](O)C[C@@H]1O [Calcipotriene]	0.0502 ± 0.0045
NS(=O)(=O)c1cc2c(cc1Cl)N=CNS2(=O)=O [Chlorothiazide]	0.29 ± 0.0056
CN(C)CCc1c[nH]c2ccc(Cn3cncn3)cc12 [Rizatriptan benzoate]	0.2899 ± 0.0026
Nc1ncn(C2OC(CO)C(O)C2O)c(=O)n1 (centres undefined) [Azacytidine-5]	0.106 ± 0.0065
CC(=O)N[C@@H](CC(=O)N[C@@H](CCC(=O)O)C(=O)O)C(=O)O [Spaglumic acid]	0.289 ± 0.013
Cc1c(NC(=O)c2cccnc2)c(=O)n(-c2ccccc2)n1C [Nifenazone]	0.305 ± 0.0092
Cc1ccnc2c1NC(=O)c1cccnc1N2C1CC1 [Nevirapine]	0.29 ± 0.0079
CC(C)NCC(O)COc1ccc(CCOCC2CC2)cc1 (centres undefined) [Betaxolol hydrochloride]	0.301 ± 0.0039
